These results are taken from PubChem BioAssay (EPA / NIEHS).

Calls of active or inactive are those of the source. The calls were made as follows: active = hit-call score of the fitted dose curve at least 0.9, where 1 is the maximum; inactive = score below 0.9.

The assay is described as follows: ATG_TCF_b_cat_CIS: Attagene CIS-FACTORIAL HepG2 Assay for human T-Cell-Factor with beta-catenin (TCF/b-cat) (AID 2282965). The conditions noted are these: HepG2 TCF/beta-catenin cis-reporter transcription, actives raise or lower the signal. The procedure, abridged:
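HepG2 cells transiently transfected with multiple cis-promoter-regulated reporter transcription units, so endogenous transcription factor activity is measured. Reporter mRNA read 24 hours after dosing by RT-PCR, fluorescent labelling and capillary electrophoresis; bidirectional fitting against DMSO.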
For the compound `C=C(C)C(=O)OCCOC1CC2CC1C1C=CCC21` (stereo unspecified), the result was inactive.

As to `C=C(C)CNCC`, the result was inactive.

In the case of `CCC1(C)NC(=O)NC1=O` (stereo unspecified), the outcome was inactive.

As for `COc1cc(Cl)c(OC)cc1N`, the outcome was inactive.

As for `CCCCC(CC)(CO)CO`, the result was inactive.

On to `CC1(C)C(=O)N(Cl)C(=O)N1Br`, for which the result was inactive.

Turning to `CC(C)CC(C)CC(O)CC(C)C` (stereo unspecified), the compound was classed as inactive.

Consider `COC(CC(C)CCCC(C)(C)O)OC` (stereo unspecified), for which the compound was called inactive.

On to `c1ccc2cc(Nc3ccc(Nc4ccc5ccccc5c4)cc3)ccc2c1`, for which the call was inactive.

Take `CCCCCCCC(=O)OCCCCCC`: the result was inactive.

Regarding `COc1cc([C@@H]2c3cc4c(cc3[C@@H](O[C@@H]3O[C@@H]5CO[C@@H](C)O[C@H]5[C@H](O)[C@H]3O)[C@H]3COC(=O)[C@H]23)OCO4)cc(OC)c1O`, the outcome was inactive.

Consider `CC(=O)C(C)O` (stereo unspecified), for which the call was inactive.

Take `CCc1ccc(O)cc1`: the outcome was inactive.

With `CCOC(=O)CC(C)O` (stereo unspecified), the compound was called inactive.

On to `CCOC(=O)CN`, for which the result was inactive.

As to `CCCOC(=O)c1c(Cl)c(Cl)c(Cl)c(Cl)c1C(=O)OCCC`, the result was inactive.

In the case of `C/C=C(\C)C(=O)OCCc1ccccc1`, the result was inactive.

As for `Cc1ccc(OC(=O)c2ccccc2O)cc1`, the call was inactive.

As for `C=C(C)C(=O)OCC(CC)(COC(=O)C(=C)C)COC(=O)C(=C)C`, the compound was called inactive.

In the case of `Cc1ccc2c(c1)C(=O)OC2=O`, the compound was classed as inactive.

For the compound `C=Cc1ccc(C)cc1`, the compound was called inactive.

For the compound `CC1(C)C2=CCCC(C)(C)[C@]23CC[C@H]1C3`, the result was inactive.

`C=CCCC(=O)/C=C/C1C(C)=CCCC1(C)C` (stereo unspecified): the outcome was inactive.

For `COC(=O)c1ccc([N+](=O)[O-])cc1`, the outcome was inactive.

For the compound `Cc1ncc[nH]1`, the outcome was inactive.

`O=c1[nH]c(=O)c2cn[nH]c2[nH]1`: the result was inactive.
